FMDV antiviral – High Throughput Screening for Foot and Mouth Disease Virus Antivirals; FMDV antiviral cell-based qHTS; Potency, µM (top dose mostly 57.9 µM), inactives show top-dose activity change, negative = inhibition, most hits filed as inhibitors; 1.2% of 410,000 active; calls by dose curve; tested in HEK293T cells; further: read-out not given here; potency means the concentration at half of the fitted maximal effect; on the % scale 0 is the no-effect control and ±100 the full control effect; nearly all actives have a fitted effect of over 45% in size
Sm TGR block – qHTS Assay for the Inhibitors of Schistosoma Mansoni Peroxiredoxins; purified TGR, DTNB reduction, TNB absorbance 405 nm; Potency, µM (titrated, usually from 114 µM), without a hit: top-dose activity change, negative = inhibition, most hits filed as inhibitors; 3% of 360,000 active; Schistosoma mansoni thioredoxin glutathione reductase (TGR), Q962Y6; active means well fitted inhibition curve with a large enough effect; inconclusive means small, poorly fitted or top-dose-only effect; inactive means no such curve, though single readings can be large or run the other way; further: potency means the concentration at half of the fitted maximal effect; on the % scale 0 is the no-effect control and ±100 the full control effect; nearly all actives have a fitted effect of over 60% in size
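Kinetic colorimetric format: TGR-catalysed, NADPH-driven DTNB reduction monitored via TNB absorbance. Enzyme dispensed at 20 nM; compound exposure 15 min at room temperature before reaction start.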
Shiga inhibitor – A qHTS for Small Molecule Inhibitors of Shiga Toxin; Vero cells, Shiga toxin protein synthesis inhibition reporter; inhibition, % at 38.7 µM; 9.2% of 290,000 active; in the data active means inhibition mostly above about 28%, no sharp cut-off; inactive means mostly below about 43%; further: 0% is about no effect
CHX counter – Cycloheximide Counterscreen for Small Molecule Inhibitors of Shiga Toxin. cell reporter, cycloheximide protein synthesis inhibition counterscreen. max response, %. 12% of 300,000 active. AID 2314, 2010; in the data active means max response mostly above about 13%, no sharp cut-off; inactive means mostly below about 14%; further: read at 38.3 µM for the half of the compounds with a filed dose; 0% is about no effect
Active calls of the source: *; ? = inconclusive; / = no result shown. In the library only some 12% were active in any assay of this set; here they are far more common.

SMILES | FMDV antiviral | Sm TGR block | Shiga inhibitor | CHX counter
CCOc1ccccc1CNC(=O)CN1C(=O)CCc2cc(S(=O)(=O)N3CCCCC3)ccc21 | 13.4% | 2.7% | / | /
O=C(c1nn2c(C(F)(F)F)cc(-c3cccs3)nc2c1Br)N1CCCc2ccccc21 | 21.4% | 2.7% | 15.7 | 20.8*
COc1ccc(N2CC(NC(=O)C(c3ccccc3)c3ccccc3)CC2=O)cc1OC (configuration not stated) | -19.6% | -9.8% | / | /
Cc1ccc(C(=O)C=CNNC(=O)c2ccccc2)cc1 | 23.8% | 39.8µM* | 44.3* | 33.2*
CCOC(=O)N1CCN(C(=O)c2cc3ccc(OC)cc3[nH]2)CC1 | 0.6% | 11.8% | 3.9 | 16.4
CCOC(=O)c1c(C)oc2nc(C)nc(NCc3ccc(OC)cc3)c12 | 7.2% | 4.6% | / | /
Cn1ncc2c(NCc3ccc(F)cc3)ncnc21 | -8.7% | 13.9% | / | /
Cc1ccc(N(Cc2cc3ccccc3[nH]c2=O)C(=O)c2ccco2)c(C)c1 | -22.6% | -14.6% | -13.0 | 1.5
Cc1noc(C)c1-c1nccc(NCc2ccccc2)n1 | -33.6% | / | / | /
CN(C(=O)C1CCCO1)c1nnc(-c2ccncc2)s1 (configuration not stated) | -0.2% | -15.8% | -4.4 | 10.1
COc1ccc(CCN2C(=O)CC(Cc3ccc(C)cc3)C2=O)cc1OC (configuration not stated) | -13.2% | 0.0% | 18.3 | -3.4
CN(Cc1ccco1)c1ccnc(-c2ccoc2)n1 | 2.4% | / | / | /
CCOC(=O)c1csc(N/N=C2\CCCc3ccccc32)n1 | 12.7% | 2.5% | 33.2* | 11.6*
Cc1nc2cc(NC(=O)[C@@H]3C[C@@H](Sc4ccccn4)CN3Cc3cccc(F)c3)ccc2s1 | 5.3% | / | / | /
COc1ccccc1N1C(=O)C2C(c3ccccc3F)NN(C(=O)c3ccc(C)cc3)C2C1=O (configuration not stated) | 18.4% | 17.8µM* | 21.9 | 13.6
CCOC(=O)c1cc(OC(=O)c2cccs2)n(-c2ccccc2)n1 | -2.1% | 39.8µM* | 1.2 | -0.2
O=C(N/N=C/c1ccco1)Nc1ccccc1 | 52.3% | 5.9% | 102.0* | 29.3*
COc1ccc(S(=O)(=O)N2CCC(n3c(C)nc4cccnc43)CC2)cc1Cl | -3.7% | 3.5% | / | /
CCOc1ccccc1CNS(=O)(=O)c1ccc2c(c1)CCCN2C(C)=O | 14.0% | 10.8% | / | /
COc1ccc(OCCOC(=O)c2cc(S(=O)(=O)N3CCOCC3)c(Cl)cc2Cl)cc1 | 39.8µM* | -3.2% | / | /
CCC(NC(=O)Nc1cc(OC)ccc1OC)c1c(-n2cccc2)sc2c1CCN(CC)C2 (configuration not stated) | 4.9% | -21.2% | / | /
CCOC(=O)C1CCN(C(=O)CCc2ccccc2)CC1 | -18.5% | 89.1µM* | 14.8 | -1.5
CC(=O)N(CCC(c1ccco1)C(C)C)Cc1ccc(OC(C)C)cc1 (configuration not stated) | -16.4% | ? | -8.0 | 1.9
Cc1ccc2onc(CC(=O)N3CCN(c4cccc(Cl)c4)CC3)c2c1 | -28.1% | -26.8% | / | /
CCc1ccc2oc(-c3cccc(N)c3)nc2c1 | -65.7% | -17.0% | 28.8 | 23.2
SMILES | FMDV antiviral | Sm TGR block | Shiga inhibitor | CHX counter
O=C(NC(=S)Nc1sc2c(c1C(=O)O)CCCC2)c1ccccc1 | -12.0% | 60.2% | 20.7 | 12.5*
CCOc1ccc(C2NC(=O)c3c(COC)cc(C)nc3N2Cc2ccccc2)cc1OC (configuration not stated) | -9.9% | 0.2% | / | /
COc1ccc(-c2nc3ccccc3n3c(-c4ccccc4)c4c(=O)n(C)c(=O)n(C)c4c23)cc1OC | -0.7% | -4.1% | / | /
c1ccc(Oc2ccc3ccccc3n2)cc1 | 57.3% | 11.1% | 129.8* | 38.7*
Nc1nnc(-c2cccc([N+](=O)[O-])c2)s1 | 6.7% | 7.8% | -8.7 | 8.2
CCn1nc(C)c(/C=N/NC(=O)CSc2ccccn2)c1C | 60.9% | -3.4% | 63.4* | 31.9*
c1cncc(C2Nc3ccccc3-c3nc4ccccc4n32)c1 (configuration not stated) | 19.8% | 11.2% | 29.2* | 30.5*
CC1Oc2ccccc2N(CC(=O)c2ccccc2)C1=O (configuration not stated) | 17.9% | -19.0% | 27.1 | 23.4*
O=c1c2sc(-c3ccccc3)cc2nc2n1CCC2 | -48.1% | -4.5% | 25.6* | 23.8*
CC[N+](CC)(CCNC(=O)C(=O)NCC[N+](CC)(CC)Cc1ccccc1Cl)Cc1ccccc1Cl | 0.2% | / | / | /
CCc1ccc(S(=O)(=O)Nc2ccc(-c3nc4cccnc4s3)cc2)s1 | 109.1% | -2.6% | 59.9* | 35.7*
O=C(NCc1ccco1)c1csc2c1CCCCC2 | / | -4.3% | 19.3 | 22.1*
Cc1ccc(NC(=O)CCC(=O)N2CCOc3ccccc32)c(Cl)c1 | -21.9% | -10.8% | 16.9* | 10.7*
CCCCCNc1nc2c(-c3ccccc3)nnn2c2ccccc12 | -14.3% | 3.6% | / | /
O=C(Nc1ccc(Cl)c(S(=O)(=O)N2CCOCC2)c1)c1ccc(Cl)nc1 | 17.8µM* | 1.5% | / | /
Cc1ccc(S(=O)(=O)c2nc(-c3ccc(Cl)cc3)oc2N2CCCCCC2)cc1 | 24.8% | 39.8µM* | / | /
Brc1ccc(-c2nnc(-c3ccc4c(c3)OCO4)o2)o1 | 0.0% | 0.3% | 111.3* | 35.0*
O=C(N/N=C/c1ccccc1[N+](=O)[O-])C(=O)N1CCCC1 | 92.8% | -4.0% | 51.7* | 20.0*
COC(=O)c1sc(NC(=O)c2ccc(C)o2)nc1C | 6.4% | -2.8% | 147.3* | 46.6*
O=[N+]([O-])c1ccc(S(=O)(=O)Nc2nc(-c3ccccc3)cs2)cc1 | -7.5% | -6.3% | -6.5 | -1.3
NC(Cc1ccc(F)cc1)c1csc(Nc2ccccn2)n1 (configuration not stated) | -17.8% | / | / | /
CCC(=O)NCCc1nc2cc(NC(=O)c3cccs3)ccc2n1C | 1.3% | -0.7% | 47.9* | 16.9*
COc1ccc(N=c2scc(-c3ccc(OC)cc3)n2CCO)cc1 | -1.9% | -29.1% | 62.5 | 29.7*
N/C(Cc1ccccc1)=N\OC(=O)c1cccc2ccccc12 | ? | 1.0% | 63.9* | 28.7*
Cc1ccc(NC(=O)Cn2cc(C(=O)c3ccco3)c3ccccc32)c(C)c1 | -25.4% | -0.1% | / | /
SMILES | FMDV antiviral | Sm TGR block | Shiga inhibitor | CHX counter
CC(C)(C)NC(=O)COC(=O)c1ccccc1OCC(=O)Nc1ccc(Br)cc1 | 0.9% | 2.0% | 34.8* | 17.4*
N#C/C(=C\c1ccc(-c2nc3ccccc3s2)o1)C(N)=O | 57.6% | -5.1% | 50.2* | 38.5*
Cc1cc(=O)[nH]c(N/N=C/c2ccc(Br)s2)n1 | -11.5% | 0.4% | 29.3 | 26.9*
CC(=O)N(c1ccccc1C)c1ccccc1C | 20.0% | / | / | /
COCC(=O)Nc1nc2ccc(C)cc2s1 | 11.8% | 7.6% | 64.8* | 51.9*
CCc1ccc(N2C(=O)CN(Cc3sccc3C)C2=S)cc1 | 37.2% | 7.0% | 51.1* | 20.5*
COc1ccccc1NC(=O)Cn1cc(C(=O)c2ccncc2)c(=O)c2cc(C)ccc21 | 0.6% | -0.6% | / | /
COc1cc(CNc2ccc3[nH]c(=O)[nH]c3c2)ccc1OCc1c(F)cccc1Cl | -23.3% | -29.1% | 6.9 | 2.2
